Measurements from PubChem BioAssay AID886 (National Center for Advancing Translational Sciences (NCATS), 2007).
The whole screen tested about 73,000 compounds, of which about 2,500 (3.4%) were called active. Roughly 7% stayed inconclusive and do not appear here. Only a selection was taken, and actives are over-represented in it overall. Values without a mark were called inactive. Calls come from the whole dose curve; as a rule, active = well fitted inhibition curve with a large enough effect; inconclusive = small, poorly fitted or top-dose-only effect; inactive = no such curve, though single readings can be large or run the other way.

These molecules were tested against 3-hydroxyacyl-CoA dehydrogenase type-2 (Homo sapiens) (UniProt Q99714) (assay: qHTS Assay for Inhibitors of HADH2 (Hydroxyacyl-Coenzyme A Dehydrogenase, Type II)). Settings: recombinant HADH2, NADH fluorescence, beta-hydroxybutyryl-CoA; series mostly up to 57.1 µM; activity change, negative = inhibition: at the top concentration.
Chain of 3-hydroxyacyl-CoA dehydrogenase type-2 (Homo sapiens) (Q99714 whole entry, looked up): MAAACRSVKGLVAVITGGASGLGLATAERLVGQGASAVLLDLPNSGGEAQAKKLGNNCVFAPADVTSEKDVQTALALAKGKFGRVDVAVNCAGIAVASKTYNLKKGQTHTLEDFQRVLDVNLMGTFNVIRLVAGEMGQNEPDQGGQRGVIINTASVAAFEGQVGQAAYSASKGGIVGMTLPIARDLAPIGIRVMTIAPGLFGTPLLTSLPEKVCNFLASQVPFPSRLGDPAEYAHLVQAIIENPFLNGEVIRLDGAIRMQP
Chain of 3-hydroxyacyl-CoA dehydrogenase type-2 (Homo sapiens) (Q99714 whole entry, looked up): as above
Source text: Assay Overview: NIH Molecular Libraries Screening Centers Network [MLSCN] NIH Chemical Genomics Center [NCGC] Structural Genomics Consortium [SGC] Grant Number: None HADH2: Hydroxyacyl-Coenzyme A dehydrogenase, type II, was supplied by researchers at the Structural Genomics Consortium, Oxford University lab (PI Udo Oppermann). The mitochondrial enzyme 17-hydroxysteroid dehydrogenase type 10 (HSD17-10) previously classified as type II hydroxyacyl-CoA dehydrogenase (HADH2) catalyzes the NAD+ dependent oxidation of a variety of substrates including acyl-CoAs, androgens and neurosteroids as well as bile acids(Shafqat N, Marschall HU, Filling C, et al. Biochemical Journal. 2003;376(Pt 1):49-60). The role in neurodegeneration by binding to amyloid-peptide led to its identification (Oppermann UC, et al FEBS Letters. 1999;451(3):238-242 and Yan SD, et al. Nature. 1997;389(6652):689-695), and mutations in its gene appear to be causative for 2-methyl-3-hydroxybutyryl-CoA dehydrogenase deficiency (Ofman R, et al. American Journal of Human Genetics. 2003;72(5):1300-1307). The enzyme was produced by E.coli fermentation as His-tagged recombinant for the purpose of X-ray structure determination, and had been mass-spectrometry characterized. Inhibition of HADH2 activity was screened by utilizing beta-hydroxybutyryl coenzyme A as an electron donor and NAD+ as an electron acceptor/cofactor. An increase in the fluorescence intensity due to conversion of NAD+ to NADH was used to measure the enzyme activity.
Assay Protocol: Buffer: 100 mM Tris-HCl pH 9.0, containing 0.01 % Tween-20. Reagents/Controls: Buffer in columns 3 and 4 as negative control (no enzyme). Substrate/cofactor solution: 1 mM NAD+ and 90 uM beta-hydroxybutyryl coenzyme A (Sigma-Aldrich, St. Louis, MO) final concentrations dispensed throughout the plate. Enzyme: 20 nM HADH2 final concentration in columns 1, 2, 5-48. Column 1 is neutral (100% activity). Column 2 contained titration of apomorphine (Sigma-Aldrich, A 4393, PubChem CID 2215, top concentration 500 uM, then 1:2 dilution in duplicate) Assay Steps: Three uL of enzyme were dispensed to 1536-well Greiner black solid bottom plates. Compounds and controls (23 nL) were transferred via Kalypsys PinTool. The plates were incubated for 15 min at room temperature, and then 1 uL of substrate/cofactor solution was added to start the reaction. The plates were immediately transferred to and read every 30 seconds for 4 min on ViewLux High-throughput CCD imager (Perkin-Elmer) using 360 nm excitation and 450 nm emission fluorescence protocol. The fluorescence intensity difference between the last and the first time points was used to compute reaction progress.
% is set by controls: 0 for no effect and ±100 for the full control effect; potency is the fitted concentration of half-maximal effect.
Note: nearly all actives have a fitted effect of over 60% in size.

| Structure (SMILES) | activity change, negative = inhibition | Potency |
| --- | --- | --- |
| CCc1ccc(NC(=O)CSc2nc3ccccc3c(=O)n2CCN2CCOCC2)cc1 | 7.42% |  |
| Cc1c(C(=O)N2CCOCC2)[nH]c2ccc(OCc3ccccc3)cc12 | -11.1% |  |
| CN(C)CCCCNC(=O)c1ccc(Cc2nc3ccccc3[nH]2)cc1 | 7.95% |  |
| CC(C)[C@@H](OCc1ccccc1)[C@H](C)/C=N\OC[C@@H](C)[C@H](OCc1ccccc1)C(C)C | 1.49% [at 11.4 µM] |  |
| O=c1nc2s/c(=C\c3ccco3)c(=O)n2nc1Cc1ccccc1 |  | 7.94 µM (active) |
| COc1ccc(N)c(OC)c1 | -0.0513% |  |
| CC(C)NC(=O)N1CC[C@@]2(CCCN(C(=O)c3cccn3C)C2)C1 | 6.58% |  |
| Nc1cc(=O)nc(SCc2ccccc2)n1Cc1ccco1 | -3.38% |  |
| COC(=O)[C@@]1(Cc2ccc(OC)cc2)[C@H]2c3cc(C(=O)N4CCCC4)n(Cc4ccc(OC(F)(F)F)cc4)c3C[C@H]2CN1C(=O)c1ccccc1 | 5.27% |  |
| CC(C)CC1(C(=O)NCc2ccccn2)C=CCN1C(=O)c1ccccc1 (stereo not given) | 1.17% |  |
| CN1CCc2nc(-c3ccccc3)c(-c3ccccc3)cc2C1 | -8.44% [at 11.4 µM] |  |
| Cn1c(C(=O)NCCc2ccsc2)cc2c(=O)n(C)c3ccccc3c21 | 11.1% |  |
| COc1ccc(Oc2ncc3nc(-c4ccc(F)cc4)c(=O)n(C)c3n2)cc1 | 4.58% |  |
| Cc1nc2cnc(N3CCNCC3)nc2n(Cc2ccc(F)cc2)c1=O | -1.77% |  |
| Cc1ccc2oc(=O)ccc2c1 | -5.29% |  |
| COc1cccc(-c2nc(Nc3ccncc3)c3ccccc3n2)c1 | 9.47% |  |
| Cc1ccc(S(=O)(=O)c2c(N)n(C)c3nc4ccccc4nc23)cc1 |  | 31.6 µM (active) |
| Cn1c(C(=O)N2CCC(C(N)=O)CC2)cc2c(=O)n(C)c3ccccc3c21 | 7.8% |  |
| COc1ncc2nc(-c3ccc(Cl)cc3)c(=O)n(-c3ccccc3)c2n1 | 0.99% |  |
| Cc1nc2nc(SCC(=O)NCc3ccco3)nn2c(C)c1Cc1ccccc1 | -3.96% |  |
| COc1ccc(-c2nc3cnc(Oc4ccccc4)nc3n(Cc3cccs3)c2=O)cc1 | 0.264% |  |
| COCCn1nnnc1C(c1cc2ccc(OC)cc2[nH]c1=O)N1CCc2ccccc2C1 (stereo not given) | -7.76% |  |
| Cc1cccc(-n2ncc3c(N4CCc5ccccc54)ncnc32)c1 |  | 3.16 µM (active) |
| O=C(Nc1cc(N2CCOCC2)ncn1)NC1(C(F)(F)F)Oc2ccc(Cl)cc2O1 (stereo not given) |  | 3.16 µM (active) |
| COC(=O)C(C(=O)OC)[C@@H]1CCCC(=O)C1 | 12% [at 11.4 µM] |  |

| Structure (SMILES) | activity change, negative = inhibition | Potency |
| --- | --- | --- |
| CC(C)[C@@H](CC(=O)N[C@@H]1CCNC[C@H]1C(=O)N[C@H](CC(=O)N[C@@H](CCC(=O)O)CC(=O)O)Cc1ccccc1)NC(=O)C[C@H](CO)NC(=O)[C@@H]1CNCC[C@H]1N | -15.2% |  |
| CN(c1ccccc1)c1ccc(/C=c2\s/c(=C(/C#N)C(=O)C(C)(C)C)n(Cc3ccco3)c2=O)cc1 | -22.8% |  |
| Cc1cc(C(F)(F)F)nn1-c1nc(-c2ccco2)cc(C(F)(F)F)n1 | -14.2% |  |
| CC(C)=CCC/C(C)=C/CO/N=C1/C[C@@H](O)[C@@H](O)[C@@H]2[C@@H]3C(=O)N(C(C)(C)C)C(=O)[C@H]3CC[C@H]12 | 2.13% [at 11.4 µM] |  |
| CCCCC(=O)Nc1ccc2c(c1)OCCO2 | -4.77% |  |
| Cc1nnc(SCc2ccc(C(=O)c3ccc(Cl)cc3)o2)n1-c1ccccc1 | -28.1% |  |
| Cc1ccccc1N1CCN(S(=O)(=O)C[C@@]23CC[C@H](C[C@H]2NC(=O)[C@@H](N)CCS(C)(=O)=O)C3(C)C)CC1 | -9.48% |  |
| COC(=O)[C@@]1(Cc2ccccc2)[C@H]2c3cc(C(=O)N(C)C)n(CCSCCO)c3C[C@H]2CN1C(=O)c1ccccc1 | 6.25% |  |
| CN(CCc1ccccn1)S(=O)(=O)c1ccc2c3c(cccc13)C(=O)N2 |  | 31.6 µM (active) |
| COc1cccc(C(=O)c2cc3ccc(O)cc3oc2=O)c1 | -27.7% |  |
| Cc1cccc(C(=O)O)c1 | 4.88% |  |
| C[C@@H]1O[C@@H](O[C@@H]2[C@@H](O)[C@H](OCCc3ccc(O)c(O)c3)O[C@H](CO[C@@H]3O[C@H](CO)[C@@H](O)[C@H](O)[C@H]3O)[C@H]2OC(=O)/C=C/c2ccc(O)c(O)c2)[C@H](O)[C@H](O)[C@H]1O |  | 0.1 µM (active) |
| COc1ccc(CNC(=O)c2cc3c(=O)n4ccccc4nc3n(CC3CCCO3)c2=N)cc1 (stereo not given) | -24.1% |  |
| C1=C(N2CCOCC2)/C(=C/c2nc3ccccc3[nH]2)CC1 |  | 3.98 µM (active) |
| CCCc1nc2ccccc2c(=O)n1/N=C/c1ccc(O)c(O)c1 | 3.33% |  |
| Cc1ccc(Br)cc1 | -4.88% |  |
| CCC[C@@H]1C[C@@]1(CCC)C(NS(=O)(=O)c1cccc2cccnc12)c1ccc(Cl)cc1 (stereo not given in full) | -3.66% |  |
| COc1ccc(CC(=O)Nc2ccc(-c3nnc(-c4ccc(C)cc4)o3)cc2)cc1 |  | 0.251 µM (active) |
| COC(=O)C1(Cc2ccccc2)C=C2C(=C(C)C(=O)C2C)CN1 (stereo not given) | -6.45% |  |
| COCCNc1cc(-c2c(C)noc2C)ncn1 | 2.69% |  |
| O=C(CCOc1ccccc1)NCc1ccccc1 | 11% |  |
| Cc1cccn2c(=O)c3cc(C#N)c(=O)n(CCCN4CCOCC4)c3nc12 |  | 31.6 µM (active) |
| O=C(Nc1cccc(F)c1)N1CC2(CCN(C(=O)c3csnn3)CC2)C1 | -1.39% |  |
| c1ccc2c(Nc3ccncc3)nc(-c3ccc4c(c3)OCO4)nc2c1 |  | 25.1 µM (active) |
| COc1ccc(-n2ncc3c(N4CCc5ccccc54)ncnc32)cc1 |  | 31.6 µM (active) |
